High-throughput results: PubChem BioAssay, several laboratories
The list is not random: actives were taken first. Their share in the collection is about 2.1%.
DUSP3 inh = inhibitors of human VHR1 phosphatase (DUSP3). P51452. recombinant VHR phosphatase, pNPP absorbance. inhibition, % at 13.3 µM. 290,000 compounds, 0.52% hits. AID 1654; in the data active means inhibition above about 50%
Target sequence (P51452 whole entry, looked up): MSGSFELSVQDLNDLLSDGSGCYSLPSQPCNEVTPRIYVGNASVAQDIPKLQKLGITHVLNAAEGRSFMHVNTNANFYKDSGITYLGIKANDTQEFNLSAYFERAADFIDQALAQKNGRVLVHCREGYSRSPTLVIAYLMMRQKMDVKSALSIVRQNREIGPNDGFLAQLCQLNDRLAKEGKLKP
MazEF act = MazEF (E. coli) toxin RNase activation. P0AE70. FAM/BHQ RNA-DNA oligo cleavage fluorescence, 5 h. activation, % at 20 µM. 350,000 compounds, 0.32% hits; in the data active means activation above about 50%
Target sequence (P0AE70 whole entry, looked up): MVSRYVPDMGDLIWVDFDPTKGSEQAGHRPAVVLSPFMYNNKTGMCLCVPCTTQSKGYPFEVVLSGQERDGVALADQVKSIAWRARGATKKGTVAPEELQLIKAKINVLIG
PrP UTR inh = suppresses PrP 5' UTR mRNA reporter expression; cell-based PrP 5' UTR mRNA reporter, plate reader; inhibition, % (no concentration beside the values); 340,000 compounds, 0.35% hits; in the data active means inhibition above about 52%; further: 0 = median of the neutral control wells
PfHsp40 rescue = rescue of PfHsp40-mediated yeast toxicity; AID 504582; growth rescue, % at 12.5 µM; S. cerevisiae expressing PfHsp40, growth rescue, ATP luminescence; 340,000 compounds, 0.68% hits; in the data active means growth rescue above about 28%, passing the limit was not always enough;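 further: yeast W303a lacking pdr1 and pdr3 grown in galactose medium; growth measured after three days at 30 °C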
BJeLR lethal = kills HRASV12-expressing BJeLR cells; BJeLR (HRASV12) viability, CellTiter-Glo ATP luminescence, 48 h; inhibition, % (concentration not given with the values); 300,000 compounds, 0.17% hits; in the data active means inhibition above about 50%
PrPC surface inh = inhibitors of human cell surface prion protein PrPC | P04156 | TR-FRET read-out | inhibition, % at 13.8 µM | 370,000 compounds, 0.43% hits; in the data active means inhibition above about 24%; further: 0% = median of the test wells and 100% = reference compound wells
* hit, by the source's call; u = inconclusive; x = no result shown.

SMILES	DUSP3 inh	MazEF act	PrP UTR inh	PfHsp40 rescue	BJeLR lethal	PrPC surface inh
CC(=O)C1=C(c2cccc([N+](=O)[O-])c2)N(C(C)=O)n2c(C)nnc2S1	16.5	51.6*	-23.8	82.4*	-6.9	-2.8
O=C(NCc1ccccc1)c1cc(S(=O)(=O)N2CCOCC2)ccc1F	26.7	50.5*	-15.6	-0.5	0.9	6.2
Cc1cc(-c2ccc(S(=O)(=O)NCc3ccc(F)cc3)cc2)on1	8.0	3.0	-19.5	1.2	6.8	-3.7
Cc1nc2ncccn2c1-c1csc(Nc2ccccc2)n1	8.4	1.2	0.7	-0.1	11.5	-6.9
S=C(NCCc1ccc(Cl)cc1)Nc1ccc(Cl)cc1Cl	22.5	-13.1	-24.1	69.9*	-6.8	14.9
Nc1c(C(=O)c2ccccc2)sc2nsc(SCCN3CCOCC3)c12	29.8	126.7*	x	x	6.2	-9.6
Cc1ccc(Cn2cc(COC(=O)NCCc3c[nH]c4ccccc34)nn2)cc1	x	x	x	x	x	15.9
CCCCC(=O)N(C)c1c(CC)nc2c(OCCOc3ccccc3)cccn12	x	x	x	x	x	6.7
COc1ccc(C(=O)Nc2cc(OC)c(Cl)cc2Cl)cc1	-1.4	-15.8	-17.4	-0.9	8.0	10.0
CC1CCCCN1CCCNC(=O)c1ccc(Br)cc1 (stereo not drawn)	57.6*	-3.8	-8.3	-1.9	-9.0	-3.9
CCOc1ccc(S(=O)(=O)n2cc(F)c(=O)[nH]c2=O)cc1	4.3	0.1	-18.4	143.9*	-0.4	5.5
CC(C)Cc1nc(N2CCC(C(N)=O)CC2)c2nnn(Cc3ccccc3)c2n1	10.5	-15.3	-20.4	-1.4	-1.7	-3.9
CCCCCC(=O)N/N=C(\C)c1ccc(NC(=O)c2ccco2)cc1	13.9	6.5	-50.7	58.6*	-4.3	-0.9
Cc1cc(NC(=O)CN2C(=O)NC3(CCC(C)CC3)C2=O)no1 (stereo not drawn)	51.3*	3.7	-2.2	-0.5	-4.6	0.1
CCNC(=S)N1CCN(c2ccccn2)CC1	4.6	0.9	-9.7	0.1	5.4	0.5
COc1ccc2[nH]cc(CCNC(=O)/C=C/[C@H]3O[C@@H](n4cnc5c(NC(=O)c6ccccc6)ncnc54)[C@H](O)[C@@H]3O)c2c1	x	x	x	x	x	3.5
O=C(NC1CCCCC1)C(c1cccnc1)N(C(=O)CCl)c1cccc(Cl)c1 (stereo not drawn)	-8.8	24.8	-3.9	0.6	88.8*	-0.2
Cc1cc(C)c(NC(=O)c2cc3c(nc4sccn43)s2)c(C)c1	17.0	-7.8	-13.4	66.4*	5.5	-2.9
CCCCSc1ccc2nc(-c3ccc(C#N)cc3)cn2c1	13.2	9.3	-64.6	3.0	-6.9	12.4
O=C(Nc1cccnc1)c1cccc(-c2cc3ccccc3oc2=O)c1	2.0	-83.1	-15.9	-1.0	-9.4	-4.1
COc1cccc(NC(=O)N2CCCC(C(=O)NC3CCCCC3C)C2)c1 (stereo not drawn)	16.3	2.4	-7.5	1.7	-2.0	1.5
CC(=O)Nc1sc(C)c(C)c1C(=O)OCC(=O)Nc1ccccc1C(F)(F)F	x	4.3	x	x	x	-8.2
CCOc1ccccc1NC(=O)C1CCCN(S(=O)(=O)c2ccc3c(c2)CCCN3C(C)=O)C1 (stereo not drawn)	x	0.2	x	x	x	8.9
Cc1cc(N2CCN(c3cccc(C)c3C)CC2)nc(-c2ccccc2)n1	52.9*	1.5	-19.4	u	-1.2	7.2
O=C(Nc1ccc2oc(-c3ccccc3)nc2c1)c1cc(-n2cnnc2)ccc1Cl	-2.7	53.7*	-5.6	-1.0	-1.2	2.1
SMILES	DUSP3 inh	MazEF act	PrP UTR inh	PfHsp40 rescue	BJeLR lethal	PrPC surface inh
C[C@@H]1CN([C@@H](C)CO)C(=O)c2cc(C#Cc3cccc(F)c3)cnc2O[C@@H]1CN(C)CC1CCOCC1	x	-4.2	x	x	x	-6.2
CCC(C)(C)C1CCC(=NNS(=O)(=O)c2ccc(C)c([N+](=O)[O-])c2)CC1 (stereo not drawn)	34.2	125.1*	-42.0	0.4	-2.0	0.7
O=C1C=CC2(C=C1)O[C@H](Cc1ccccc1)[C@@H](Cc1ccccc1)O2	x	-1.2	-8.1	-0.6	x	88.9*
CCOc1ccc(NC(=S)Nc2cc(-c3ccccc3)[nH]n2)cc1	24.6	7.1	-5.5	105.8*	-16.4	6.7
CCOCCCNc1nc2c(C)cccn2c(=O)c1/C=C1\SC(=S)N(C(C)CC)C1=O (stereo not drawn)	5.9	602.9*	-7.9	0.0	6.0	5.7
O=C(/C=C/c1ccco1)Nc1cc(Cl)ccc1C(=O)O	-10.8	-2.2	-18.4	-0.9	-1.3	-7.0
CC(C)(C)c1ccc(C(=O)CC(Sc2ccc(Cl)cc2)C(=O)O)cc1 (stereo not drawn)	25.6	-0.6	-28.6	75.1*	4.0	0.5
